Experimental data published in PubChem BioAssay AID1159580 (chemical genetic matrix, 2015).
Several values for one entry are separate records, joined by “and”; a condition that tells them apart may be missing. Equal entries are not always repeated. About 2,000 (36%) of roughly 5,500 compounds were called active. Inconclusive results (about 18%) are left out. Rule as the data show it: active = normalized growth mostly below about 0.91 (no sharp cut-off); inconclusive = no clear call, values can overlap the other calls; inactive = mostly above about 0.92. The list shows a part of the results.

Experiment: chemical genetic growth profiling, strain panel (AID 1159580);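 also: tested at 20 µM; growth read once vehicle control cultures reached saturation at 30 °C; 1 = growth at the plate median or of vehicle wells; lower values mean less growth of the strain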
Settings: S. cerevisiae deletion strains, growth OD

Measured: normalized growth

COc1ccc2c(c1)[nH]c1c(C)nccc12
inactive: locus YAL013W, strain DEP1, active compounds read low 1.02 | locus YAL021C, strain ccr4, active compounds read low 0.978 | locus YAL026C, strain drs2, active compounds read low 1 | locus YAL030W, strain snc1, active compounds read low 1 | locus YBL061C, strain skt5, active compounds read low 0.993 | locus YBR009C, strain hhf1, active compounds read low 0.992 | locus YBR021W, strain FUR4, active compounds read low 1.03 | locus YBR023C, strain chs3, active compounds read low 1 | locus YBR171W, strain sec66, active compounds read low 0.987 | locus YBR229C, strain ROT2, active compounds read low 1.02 | locus YBR231C, strain swc5, active compounds read low 0.994 | locus YBR279W, strain paf1, active compounds read low 0.991 | locus YCL011C, strain gbp2, active compounds read low 1.01 | locus YCL016C, strain dcc1, active compounds read low 1 | locus YCL029C, strain bik1, active compounds read low 0.968 | locus YCL061C, strain MRC1, active compounds read low 0.994 | locus YCL069W, strain vba3, active compounds read low 0.995 | locus YCR088W, strain abp1, active compounds read low 1 | locus YDL005C, strain med2, active compounds read low 0.994 | locus YDL035C, strain GPR1, active compounds read low 0.998 | locus YDL040C, strain nat1, active compounds read low 0.995 | locus YDL074C, strain BRE1, active compounds read low 1.03 | locus YDL101C, strain DUN1, active compounds read low 1.01 | locus YDL134C, strain PPH21, active compounds read low 1.02 | locus YDL185W, strain tfp1, active compounds read low 0.968 | locus YDL192W, strain arf1, active compounds read low 0.979 | locus YDR001C, strain nth1, active compounds read low 0.991 | locus YDR069C, strain doa4, active compounds read low 0.997 | locus YDR101C, strain arx1, active compounds read low 0.987 | locus YDR137W, strain rgp1, active compounds read low 1.01 | locus YDR150W, strain NUM1, active compounds read low 0.978 | locus YDR159W, strain sac3, active compounds read low 1.01 | locus YDR162C, strain NBP2, active compounds read low 1.02 | locus YDR195W, strain ref2 1.01 | locus YDR297W, strain sur2, active compounds read low 0.999 | locus YDR318W, strain mcm21, active compounds read low 0.986 | locus YDR334W, strain swr1, active compounds read low 0.991 | locus YDR335W, strain msn5, active compounds read low 0.994 | locus YDR388W, active compounds read low 0.98 | locus YDR392W, strain spt3, active compounds read low 0.991 | locus YDR502C, strain sam2, active compounds read low 0.995 | locus YEL003W, strain gim4, active compounds read low 0.988 | locus YEL037C, strain rad23, active compounds read low 0.991 | locus YEL061C, strain CIN8 (second series), active compounds read low 0.99 | locus YEL061C, strain CIN8, active compounds read low 1.01 | locus YER015W, strain faa2, active compounds read low 0.988 | locus YER016W, strain bim1, active compounds read low 0.997 | locus YER110C, active compounds read low 0.969 | locus YER111C, strain swi4, active compounds read low 0.998 | locus YER155C, strain BEM2 (second series), active compounds read low 0.95 | locus YER155C, strain BEM2, active compounds read low 1.01 | locus YER167W, strain BCK2, active compounds read low 1 | locus YFR010W, strain ubp6, active compounds read low 0.982 | locus YGL078C, strain dbp3, active compounds read low 0.972 | locus YGL086W, strain mad1, active compounds read low 0.981 | locus YGL167C, strain pmr1, active compounds read low 0.991 | locus YGL173C, strain kem1, active compounds read low 0.999 | locus YGL227W, strain vid30, active compounds read low 0.984 | locus YGL240W, strain doc1, active compounds read low 0.989 | locus YGL248W, strain PDE1, active compounds read low 1.02 | locus YGL253W, strain hxk2, active compounds read low 0.995 | locus YGR078C, strain PAC10, active compounds read low 1.03 | locus YGR135W, strain pre9, active compounds read low 0.981 | locus YGR229C, strain SMI1, active compounds read low 1.07 | locus YGR252W, strain gcn5, active compounds read low 0.931 | locus YHR013C, strain ard1, active compounds read low 1.01 | locus YHR027C, strain rpn1, active compounds read low 0.991 | locus YHR030C, strain SLT2, active compounds read low 1.01 and 1.02 | locus YHR079C, strain IRE1 (second series), active compounds read low 0.988 | locus YHR079C, strain IRE1, active compounds read low 1.03 | locus YHR094C, strain hxt1, active compounds read low 0.963 | locus YHR129C, strain ARP1, active compounds read low 1.01 | locus YHR142W, strain chs7, active compounds read low 1.01 | locus YHR200W, strain rpn10, active compounds read low 0.97 | locus YIL066C, strain RNR3, active compounds read low 1.02 | locus YIL073C, strain SPO22, active compounds read low 0.887 | locus YIL125W, strain kgd1, active compounds read low 0.986 | locus YIR030C, strain dcg1, active compounds read low 0.994 | locus YJL092W, strain hpr5, active compounds read low 0.996 | locus YJL095W, strain BCK1 (second series), active compounds read low 1 | locus YJL095W, strain BCK1, active compounds read low 1.07 and 1.01 | locus YJL115W, strain asf1, active compounds read low 0.979 | locus YJL129C, strain trk1, active compounds read low 0.987 | locus YJL134W, strain LCB3, active compounds read low 1.01 | locus YJL154C, strain vps35, active compounds read low 1 | locus YJL164C, strain tpk1, active compounds read low 0.997 | locus YJL166W, strain qcr8, active compounds read low 0.991 | locus YJL168C, strain set2, active compounds read low 0.996 | locus YJL187C, strain SWE1 (second series), active compounds read low 1.01 | locus YJR043C, strain POL32, active compounds read low 0.989 | locus YJR066W, strain TOR1, active compounds read low 0.972
